# EBI2 antag: blocks human EBI2 receptor beta-arrestin signaling. P32249. EBI2 beta-arrestin recruitment, luminescence, 7a,25-OHC stimulated. inhibition, % at 5 µM. hit rate 0.81% among 360,000. AID 651636; in the data active means inhibition above about 38%;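 further: enzyme fragment complementation signal reports receptor beta-arrestin coupling in cells; 0% = agonist plus DMSO wells and 100% = wells without agonist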
# Target sequence (P32249 whole entry, looked up, the tested form may be a part): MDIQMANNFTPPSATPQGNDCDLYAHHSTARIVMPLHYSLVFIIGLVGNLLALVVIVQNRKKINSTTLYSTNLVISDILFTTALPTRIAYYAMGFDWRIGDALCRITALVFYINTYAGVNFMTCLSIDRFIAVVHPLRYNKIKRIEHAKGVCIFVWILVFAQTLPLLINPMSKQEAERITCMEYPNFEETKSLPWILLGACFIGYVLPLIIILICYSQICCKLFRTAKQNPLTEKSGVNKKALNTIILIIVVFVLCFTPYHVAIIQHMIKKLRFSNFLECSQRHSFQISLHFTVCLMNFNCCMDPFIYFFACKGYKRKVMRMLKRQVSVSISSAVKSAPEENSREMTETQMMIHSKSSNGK
# tim10-1 inh: tim10-1 yeast growth inhibition. inhibition, % at 20 µM. hit rate 2.2% among 330,000. AID 463190. S. cerevisiae tim10-1 ts strain growth, BacTiter-Glo, 24 h;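 active means inhibition of at least 40%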;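 further: mutant grown at 25 °C; 0% = DMSO wells with yeast and 100% = wells holding no yeast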
# tim23-1 inh: growth inhibitors of tim23-1 mutant yeast; hit rate 1.3% among 330,000; inhibition, % at 20 µM; AID 463212; S. cerevisiae tim23-1 growth, BacTiter-Glo luminescence, 24 h;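 active means growth inhibition of the mutant yeast at or above 50%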;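 further: temperature-sensitive mutant grown at 25 °C; plate controls were DMSO-treated mutant yeast for no effect and medium wells lacking yeast for full effect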
# SKKanGAS inh: blocks kanamycin growth of S. pyogenes SKKanGAS strain | AID 1662 | BacTiter-Glo, 6 h | inhibition, % at 7.5 µM | hit rate 1.3% among 300,000;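 active means mean replicate score, as percent of positive control median, at least 50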;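 further: strain carries kanamycin resistance gene driven by streptokinase promoter and grows in 40 µg/ml kanamycin; loss of luminescence reflects streptokinase promoter inhibition or plain growth inhibition; 0% = median of DMSO wells and 100% = positive control at its reference dose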
# PfHsp90 yeast 2: growth inhibition of yeast expressing Plasmodium Hsp90; S. cerevisiae expressing PfHsp90, BacTiter-Glo ATP, 48 h; yeast lacking PDR1 and PDR3 efflux regulators; inhibition, % at 9.4 µM; hit rate 0.32% among 310,000; AID 504621;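 active means every replicate shows inhibition above about 80%, whatever the replicate mean, limit read from the data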;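 further: 0% = DMSO neutral controls and 100% = 20 µM radicicol positive controls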
# TIM10 inh: TIM10 yeast growth inhibition. inhibition, % at 10 µM. hit rate 1.4% among 330,000. S. cerevisiae TIM10 strain growth, BacTiter-Glo luminescence, 24 h. AID 463195;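 active means inhibition of 40% or more at the single tested concentration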;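 further: wild-type TIM10 isogenic control strain grown at permissive 25 °C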
# tim10-1 confirm: confirmation of tim10-1 mutant yeast growth inhibitors. shares compounds with tim10-1 inh. S. cerevisiae tim10-1 ts strain growth, BacTiter-Glo, 24 h. inhibition, % at 20 µM. hit rate 56% among 7,400;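 active means inhibition of yeast growth at or above a set limit in either of two repeat tests at 20 µM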;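 further: tim10-1 mutant grown at permissive 25 °C to find synthetic lethal compounds; 0% = DMSO yeast wells and 100% = medium wells without yeast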
# * marks the source's active call; other numbers are inactive results; · = not tested or not shown. Compounds with a hit are over-represented: about 4.7% of the library has one in this group of screens.
SMILES,EBI2 antag,tim10-1 inh,tim23-1 inh,SKKanGAS inh,PfHsp90 yeast 2,TIM10 inh,tim10-1 confirm
CCN(CC)S(=O)(=O)c1ccc2c(c1)N(CC(=O)Nc1cccnc1Cl)C(=O)CO2,-0.7,-6.2,3.3,1.9,12.0,6.6,·
CCOc1cc(/C=N/O)cc(Br)c1OCc1ccc(Cl)cc1,1.8,53.5*,-18.5,4.0,-2.1,-10.7,26.9
COc1ccc(N2CCN(C(c3ccccc3OC)c3nnnn3Cc3ccco3)CC2)cc1 (centres undefined),7.9,40.4*,13.0,1.5,3.6,4.1,22.1
Cc1ncc([N+](=O)[O-])n1CC(=O)N/N=C/c1ccccc1F,-7.0,5.7,-8.8,-12.0,-13.3,-2.6,·
COc1ccccc1NC(=O)c1ccc2[nH]c(C)c(C)c2c1,10.8,23.6,21.6,1.7,8.7,15.7,·
COc1ccc(Cl)cc1C(=O)Nc1ccc(NC(C)=O)cc1,-4.0,8.4,15.9,2.6,27.6,4.9,·
CCCCN(C(C)=O)c1c(CC)nc2ccc(C(=O)Nc3cccc(OCC(=O)N(C)C)c3)cn12,-4.8,·,·,·,·,·,·
N/C(=N\OC(=O)CCC1CCCC1)c1ccccn1,-30.2,19.8,29.9,-2.0,1.1,27.0,·
CN(C(=O)Cn1cccc1C1=NC(c2ccccc2)CO1)c1ccccc1 (centres undefined),-13.3,41.6*,29.9,-2.4,0.0,20.9,17.8
COc1ccc(-c2cc(-c3ccccc3)c(C#N)c(SCC(=O)O)n2)cc1,31.4,16.3,41.3,9.3,-2.7,21.8,·
Cc1nc2ccccc2c2oc(C(=O)N3CCC(C)CC3)cc12,-23.6,46.2*,34.1,5.2,-5.3,-3.6,-27.9
Cc1ccc(NC(=O)c2sc(N)nc2-c2ccccc2)cc1C,14.4,48.6*,40.9,-16.8,23.4,15.3,37.0*
Cc1cc(/C=C(\C#N)C(=O)NCc2ccco2)c(C)n1C1CCCC1,12.5,45.6*,36.5,10.0,-9.5,-4.8,30.6
CC1CN(C(=O)Nc2ccc3snnc3c2)c2ccccc21 (centres undefined),-3.1,47.5*,47.5,0.3,18.6,24.7,22.0
Cc1ccc(-n2nc3c4c(cccc4c2=O)-c2ccccc2-3)cc1,7.3,41.6*,7.1,9.2,·,19.3,22.6
Cc1cc(C)nc(SCc2ccc(C(=O)N/N=C3\CCCC(=O)C3)cc2)n1,-12.7,-0.6,1.9,0.7,-10.7,8.6,·
N=C1C(=O)OCC1c1ccccc1NC(=O)CN1CCOCC1 (centres undefined),-3.0,-4.4,-12.4,4.0,·,3.6,·
COC(=O)c1ccc(NS(=O)(=O)c2ccc(SC)cc2)cc1,-3.4,40.5*,31.5,-2.7,29.2,13.2,20.8
CC(OC(=O)c1ccc(NC(=O)CC#N)cc1)C(=O)NC(c1ccccc1)c1ccccc1 (centres undefined),4.0,10.5,1.4,·,-34.7,18.7,·
Cc1ccc(/C=C2\CCCC3=C2NC(=S)NC3c2ccc(C)cc2)cc1 (centres undefined),-4.2,32.9,19.4,5.7,13.0,9.9,·
Cc1ccc(/C=C/C(=O)c2ccccc2O)cc1,10.4,15.4,34.1,13.1,6.0,26.7,·
Cc1ccc(-c2nc(CCNC(=O)c3ccco3)cs2)cc1,-5.9,10.0,20.0,-4.2,-2.3,1.4,·
COC(=O)C1=C/CCCN(C(c2ccccc2)c2ccccc2)/C=C\1C(=O)OC,19.3,·,·,·,·,·,·
Cc1ccc(C)c(N2CCN(C(=O)c3cc4ccccn4n3)CC2)c1,57.8*,41.3*,46.3,0.1,-3.6,20.4,34.5*
N#Cc1c(-c2ccccc2)cc(C2CC2)nc1N,-0.1,41.8*,19.1,-7.9,-35.1,9.9,12.6
SMILES,EBI2 antag,tim10-1 inh,tim23-1 inh,SKKanGAS inh,PfHsp90 yeast 2,TIM10 inh,tim10-1 confirm
Cc1ccc(-c2csc(=S)n2CC(=O)OCC(=O)NCc2ccco2)cc1,-16.4,40.8*,22.1,-4.1,·,5.9,19.5
Cc1ccc(C(=O)Nc2sc3c(c2C(=O)O)CCCCC3)o1,17.2,41.5*,46.3,20.3,10.1,23.4,35.2*
Cc1ccc2[nH]c(C)c(/C=C/c3cc[n+](C)cc3)c2c1,10.7,51.4*,27.4,-8.8,13.8,33.1,23.2
CNC(=S)NNC(=O)c1cc(-c2cccnc2)nc2ccccc12,6.4,48.6*,49.1,20.6,54.8,33.8,40.1*
COc1cc(C(C)=O)ccc1OCC(=O)Nc1cc(S(=O)(=O)N2CCOCC2)ccc1N1CCCC1,6.4,·,·,·,0.6,·,·
COc1ccc(S(=O)(=O)N2CCOC2CNC(=O)C(=O)NCc2ccccc2OC)cc1 (centres undefined),1.5,13.9,-2.1,-0.3,-11.0,11.1,·
COc1ccc(/C=C2\CCCC3C2=NC(=S)NC3c2ccc(OC)cc2)cc1 (centres undefined),-5.2,46.1*,49.5,13.2,-8.4,24.0,28.3
C/C(=N/Nc1nc(-c2ccc(Cl)cc2)cs1)c1cccs1,-1.7,44.9*,-0.8,-0.7,0.9,17.2,12.6
O=C(Nc1ccc(F)cc1)Nc1ccccc1C(=O)NCCN1CCNC1=O,-15.6,-1.5,-6.1,-12.2,·,-2.9,·
Cc1cc(=O)oc2cc(OCC(=O)NC3CCN(Cc4ccccc4)CC3)c(Cl)cc12,-6.9,8.9,7.1,-0.2,14.9,16.5,·
CCn1c(=O)c(CCC(=O)N2CCOCC2)c(C)c2c(C)nn(-c3ccccc3)c21,10.2,18.1,36.3,4.0,12.3,5.0,·
CC(C)C(c1nnnn1C1CCCC1)N1CCCc2ccccc21 (centres undefined),17.2,41.1*,39.3,0.8,·,24.7,36.6*
CC1Cc2ccccc2N1C(=O)CSc1nnnn1Cc1ccccc1 (centres undefined),4.8,60.5*,39.3,3.5,3.3,38.4,45.2*
Cc1nc(C#N)c(N/N=C/c2c(F)cccc2Cl)o1,1.2,10.8,1.8,-0.1,-16.3,-13.8,·
COCCNC(=O)C1(C)CCCN(Cc2cn(C)c3ccccc23)C1 (centres undefined),-2.8,·,·,·,·,·,·
Cc1ccc(CNc2nc(Cl)c(C#N)s2)cc1,1.3,16.1,-0.4,3.9,-3.8,-0.3,·
CCn1c(C)c(C(C)=O)c(N2CCN(c3cccc(Cl)c3)CC2)nc1=S,-5.9,44.3*,12.6,-9.7,-19.6,9.1,16.5
CCc1c(C)c(C#N)c2nc3ccccc3n2c1NCCOC,-2.4,33.9,32.8,3.0,3.9,6.5,·
COc1cc2c(cc1OC)C(C)N(C(=O)c1cc3c(C)cc(C)cc3[nH]1)CC2 (centres undefined),22.0,41.0*,39.4,4.5,-13.5,20.8,10.5
O=C(c1cc2c(=O)n3ccccc3nc2s1)N1CCN(Cc2ccccc2)CC1,-2.1,14.4,17.2,-3.4,-24.2,10.6,·
C=CCc1c(C)nc(-c2ccccc2)nc1N/N=C/c1ccccc1,2.4,45.8*,35.7,-2.7,11.7,33.4,31.8*
Cc1ccccc1Nc1c(-c2ccccn2)nc2ccccn12,14.0,-10.8,47.4,-2.5,-10.7,25.2,·
